# Source: PubChem BioAssay
# In the library only some 1.2% were active in any assay of this set; here they are far more common.
# TSHR antag – Antagonists of the Thyroid Stimulating Hormone Receptor: HTS campaign | activity change, negative = inhibition, % at 11.5 µM | Thyrotropin receptor (Homo sapiens), P16473 | AID 504810, 2011 | TSHR-expressing cells, TSH-stimulated cAMP HTRF, 2 h; stronger effect = lower value | 330,000 compounds, 0.2% hits;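 active = activity change below a set negative limit, meaning inhibition stronger than a set level, cut at about -70% in these data; inconclusive = activity change between two set negative limits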; note: % is set by controls: 0 for no effect and ±100 for the full control effect
#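 Read-out is FRET at 665 nm (cryptate excitation 337 nm) from a cryptate-tagged anti-cAMP antibody, competed by cell cAMP against cAMP-d2. Compounds are tested on freshly harvested TSHR cells challenged with 4nM TSH (EC80) for 2 hours at 37 deg C.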
# S-ASM inh – Inhibitors of Secretory Acid Sphingomyelinase (S-ASM): qHTS; Potency, µM (series often up to 57.5 µM), for inactives: top-dose activity change, negative = inhibition, actives largely listed as inhibitors; placental ASM, HMU-PC fluorogenic substrate, 60 min; Sphingomyelin phosphodiesterase (Homo sapiens), P17405; 340,000 compounds, 0.006% hits; note: potency is the fitted concentration of half-maximal effect
# Target sequence (P17405 47-631 limits assumed): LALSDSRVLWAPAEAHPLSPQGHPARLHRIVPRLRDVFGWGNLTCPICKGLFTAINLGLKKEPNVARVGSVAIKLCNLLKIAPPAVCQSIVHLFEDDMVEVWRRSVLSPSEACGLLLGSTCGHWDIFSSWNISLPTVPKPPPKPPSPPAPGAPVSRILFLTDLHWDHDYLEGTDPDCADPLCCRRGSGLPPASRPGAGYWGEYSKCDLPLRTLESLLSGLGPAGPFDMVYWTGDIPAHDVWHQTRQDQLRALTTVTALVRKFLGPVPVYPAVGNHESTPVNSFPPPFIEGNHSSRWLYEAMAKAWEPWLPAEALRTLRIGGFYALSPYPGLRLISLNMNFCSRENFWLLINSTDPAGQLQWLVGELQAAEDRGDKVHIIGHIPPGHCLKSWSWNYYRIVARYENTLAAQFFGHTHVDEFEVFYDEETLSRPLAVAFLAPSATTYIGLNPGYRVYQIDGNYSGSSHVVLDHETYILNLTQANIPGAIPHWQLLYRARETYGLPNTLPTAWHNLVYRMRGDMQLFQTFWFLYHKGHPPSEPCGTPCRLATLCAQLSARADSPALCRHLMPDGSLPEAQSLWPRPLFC
#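 qHTS format. ASM enzyme prepared from human placenta hydrolyses the fluorogenic substrate HMU-PC0 (9 uM final) over 60 min at 37 °C after a 10 min compound preincubation.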
# Apoferritin bind – qHTS Assay for Identification of Novel General Anesthetics; apoferritin/1-aminoanthracene competitive binding, fluorescence; Potency, µM (doses to about 77.5 µM), without a hit: at the top dose activity change, negative = displacement, most hits filed as inhibitors; 350,000 compounds, 0.074% hits; note: potency is the fitted concentration of half-maximal effect; % is set by controls: 0 for no effect and ±100 for the full control effect; nearly all actives have a fitted effect of over 20% in size
#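 10 uM apoferritin + 50% sat. 1-AMA, PBS; cpd 10 min RT; Ex380/Em535 endpoint; normalized to free probe vs complex; 4-param Hill fit; propofol titration as pos. ctrl.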
# BRCA1 expr act – qHTS Assay to Identify Small Molecule Activators of BRCA1 Expression; 380,000 compounds, 1.1% hits; MCF7-BRCA1-FFLuc reporter, luminescence, 48 h; response scale: scaled: vehicle 0%, 10 µM genistein 100%; Potency, µM (series often up to 46.1 µM), without a hit: at the highest dose activation, actives largely listed as activators; note: potency is the fitted concentration of half-maximal effect; nearly all actives have a fitted effect of over 80% in size
#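 Luminescence from a BRCA1-driven firefly luciferase in MCF7 cells was the read-out, taken 15 min after substrate addition following 48 h compound exposure at 37 °C. Data were normalized to a 10 microM genistein control and DMSO vehicle.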
# TSG101-PTAP inh – qHTS Assay for Iinhibitors of HIV-1 Budding by Blocking the Interaction of PTAP/TSG101; Tumor susceptibility gene 101 protein (Homo sapiens), Q99816; Fluorescence polarization, FITC-PTAP peptide / Tsg101 binding; Potency, µM (series often up to 115 µM), without a hit: at the top dose activity change, negative = inhibition, usual class: inhibitors; 340,000 tested, under 10 active; active = well fitted inhibition curve with a large enough effect in the main read-out, with a control signal flat, not every such curve was filed as active; inconclusive = small, poorly fitted or top-dose-only effect, or effect the other way, or a change in a side signal; inactive = no such curve, though single readings can be large or run the other way; note: potency is the fitted concentration of half-maximal effect; % of control where 0% means no effect
#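 Fluorescence anisotropy tracks displacement of a FITC-tagged PTAP peptide (50 nM) from the Tsg101 binding domain (10 uM), following a 20 min room-temperature incubation at pH 7.5.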
# * = called active by the depositor; i = inactive; ? = inconclusive; . = no result given. Unless noted, calls come from the whole dose curve; as a rule, active = well fitted curve in the direction sought with a large enough effect; inconclusive = small, poorly fitted or top-dose-only effect, or another doubt; inactive = no such curve, though single readings can be large; an effect the other way counts as inactive or inconclusive.
SMILES,TSHR antag,S-ASM inh,Apoferritin bind,BRCA1 expr act,TSG101-PTAP inh
COc1cccc(NC(=O)CC(=O)c2ccc([N+](=O)[O-])cc2)c1,8,-3%,-1%,11µM*,2%
CC(C)C[C@H](NC(=O)[C@H](CCCCN)NC(=O)[C@H](CCC(N)=O)NC(=O)[C@H](Cc1cnc[nH]1)NC(=O)[C@H](Cc1cnc[nH]1)NC(=O)[C@@H](N)C(C)C)C(=O)N[C@H](C(=O)N[C@@H](Cc1ccccc1)C(=O)N[C@@H](Cc1ccccc1)C(=O)N[C@@H](C)C(=O)N[C@@H](CCC(=O)O)C(=O)N[C@@H](CC(=O)O)C(=O)N[C@H](C(=O)NCC(=O)N[C@@H](CO)C(=O)N[C@@H](CC(N)=O)C(=O)N[C@@H](CCCCN)C(=O)O)C(C)C)C(C)C,.,.,-2%,.,.
Cc1ccc(-n2ncc(C#N)c2N)cc1,-10,4%,8%,10%,-9%
COC(=O)c1cccc(NC(=O)c2ccc(OC)c(Cl)c2)c1,-10,-5%,-17%,5µM*,-1%
O=C(O)/C=C/C(=O)Nc1ccc(Cl)c(C(=O)O)c1,-6,0%,-9%,8%,0%
Cc1ccc(NC(=O)Cc2ccc(-c3ccccc3)cc2)nc1,2,-2%,-24%,-3%,1%
Cc1nonc1OC(C)CNc1ccc([N+](=O)[O-])cc1 (stereo not given),-7,-3%,32µM*,-17%,0%
Cc1cc(-c2ccc(C(=O)O)s2)cnc1N,-2,i,-17%,7.1µM*,-3%
COc1ccccc1NC(=O)Nc1ccc(N2CCOCC2)cc1,-2,-2%,-19%,7.1µM*,-3%
O=[N+]([O-])c1ccc(/C=C/c2cc(Cl)nc3ccccc23)cc1,.,.,.,-32%,.
N#Cc1nccnc1S(=O)(=O)c1cccs1,-87*,0%,-4%,-9%,1%
COc1ccc2c(c1)CCc1sc(NC(=O)c3ccco3)nc1-2,-8,-5%,20%,10µM*,-5%
COc1ccc(CSC(=N)N)cc1[N+](=O)[O-],-5,-2%,-4%,-60%,-9%
c1ccc(SCc2nc3ccccc3s2)nc1,6,6%,-2%,3.2µM*,-3%
Cc1ccc(-c2cnn(-c3cccc([N+](=O)[O-])c3)c2N)cc1,-6,-1%,-17%,5.6µM*,-1%
COc1ccc(Nc2ncnc3ccccc23)cc1,-6,-3%,-7%,7.9µM*,1%
Cc1ccc(-c2cc(C(=O)NCc3ccccn3)no2)cc1,3,-3%,3%,11µM*,-5%
Cc1nc(C(=O)O)nn1-c1ccc([N+](=O)[O-])cc1,-7,-1%,-3%,-2%,0%
CCOC(=O)N1CCN(C(=O)CSCc2ccccc2)CC1,6,4%,-1%,11µM*,-1%
CS(=O)(=O)N(Cc1ccccc1)c1ccc(C(=O)N2CCN(c3cccc(Cl)c3)CC2)cc1,-92*,-9%,63%,-58%,-7%
COc1ccccc1C1(O)CCN(CCCn2c3ccccc3c3ccccc32)CC1,.,.,0%,.,.
COc1cc(C(=O)NC2=NCCS2)cc(OC)c1OC,-1,4%,-3%,0%,-4%
CN(C)CCCNc1oc(-c2ccc(Cl)cc2)nc1C#N,13,8%,5%,12%,0%
OC[C@@H]1O[C@H](OC2[C@@H](O)[C@@H](O)[C@@H](O)O[C@@H]2CO)[C@H](O)[C@@H](O)[C@@H]1OC1O[C@H](CO)[C@@H](O)[C@H](O)[C@@H]1O (stereo not given in full),.,.,6%,.,.
Cc1nc(SCC(=O)Nc2ccc3c(c2)OCO3)c(C#N)c2c1CCCC2,-29,-4%,-15%,7.1µM*,-4%
SMILES,TSHR antag,S-ASM inh,Apoferritin bind,BRCA1 expr act,TSG101-PTAP inh
CCN(C(=O)c1cc2c(=O)n3ccccc3nc2n1C)C1CCCCC1,-123*,i,525%,50%,-3%
COc1ccc(-c2nnc(SCc3ccccn3)n2C)cc1,-1,-1%,-1%,13µM*,-2%
O=S(=O)(c1nccs1)N1CCN(c2nc(-c3cccs3)nc3ccccc23)CC1,.,.,.,11%,.
CCc1ccc2[nH]c(=O)c(CN(Cc3cccs3)Cc3nnnn3Cc3ccccc3)cc2c1,.,.,.,-40%,.
CCOC(=O)CNC(=O)c1ccc(SCC)cc1,-2,6%,5%,13µM*,-1%
CCSc1nc2ccccc2n1CC(=O)OC,11,3%,-5%,0%,-8%
